Several values for one entry are separate records, joined by “and”; a condition that tells them apart may be missing. Equal entries are not always repeated. About 1,200 (0.35%) of roughly 340,000 compounds were called active.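 The calls were made as follows: active = potentiation over 3 SD above the plate norm (cut at about 30% in these data); inactive = the rest.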 The list comes from a sample in which actives are over-represented; it also holds similar structures and randomly drawn compounds. Some structures have more than one record in an assay (separate samples or runs), and their calls can disagree.
Target: D(2) dopamine receptor (Homo sapiens) (UniProt P14416)
Sequence (P14416 whole entry, looked up): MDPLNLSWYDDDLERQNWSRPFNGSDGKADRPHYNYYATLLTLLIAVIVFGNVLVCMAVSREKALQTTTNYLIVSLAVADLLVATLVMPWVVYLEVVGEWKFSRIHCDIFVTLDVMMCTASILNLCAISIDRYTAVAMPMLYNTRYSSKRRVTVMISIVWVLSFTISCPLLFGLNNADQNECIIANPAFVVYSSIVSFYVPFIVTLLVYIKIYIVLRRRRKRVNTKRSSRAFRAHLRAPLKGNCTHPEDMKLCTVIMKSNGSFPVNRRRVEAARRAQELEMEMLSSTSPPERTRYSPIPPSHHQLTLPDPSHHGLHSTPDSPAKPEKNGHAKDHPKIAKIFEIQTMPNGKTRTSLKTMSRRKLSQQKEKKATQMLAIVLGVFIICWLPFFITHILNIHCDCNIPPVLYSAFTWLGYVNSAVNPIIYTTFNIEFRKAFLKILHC
Assay: HTS Assay for Positive Allosteric Modulators of the Human D2 Dopamine Receptor: Primary Screen for Potentiators; also: 0% is about no effect
Details: HEK293 T-REx D2, calcium flux, EC20 dopamine potentiation; at 10 µM; stronger effect = higher value
Summary of the method: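 Tetracycline-induced HEK293 T-REx cells force-coupled to calcium signalling expressed D2; compounds were pin-added after a 10 s baseline, read kinetically 180 s, then an EC20 dopamine challenge followed with a further 180 s calcium read.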

SMILES	potentiation
Cc1cn(C)c(CC(=O)NCc2ccccc2)c1C(=O)O	5.5% (inactive)
Cc1ccc(SCc2cc(=O)[nH]c(N3CCCCC3)n2)cc1	-9.08% (inactive)
Cc1ccc(C)c(Oc2c(C(F)(F)F)oc3c(CN4CCN(C)CC4)c(O)ccc3c2=O)c1	-2.95% (inactive)
CCOC(=O)c1c(C)nc(-c2ccccc2)nc1NC(=O)C(C)C	32.3% (active)
Cc1cc(C)n2nc(SCC(N)=O)nc2n1	16.2% (inactive)
COc1ccccc1N1CCN(c2ncnc3sc(C)c(-c4ccccc4)c23)CC1	37.8% (active)
CCOC(=O)c1ccccc1NC(=O)CCc1c(C)nc2c(c1C)c(=O)n(C)c(=O)n2C	-0.581% (inactive)
COc1ccc(CCNC(=O)c2cc(=O)c3c(C)cc(C)cc3o2)cc1OC	-14.8% (inactive)
Cc1cccc(N2CCN(C(=O)CN(C)S(=O)(=O)c3ccc4c(c3)CCC(=O)N4)CC2)c1C	-3.34% (inactive)
CCC(C)n1[nH]c(=O)c2c(C)cc(C)nc21 (centres undefined)	1.22% (inactive)
CN1CCN(C2(CNC(=O)COc3ccc(C(C)(C)C)cc3)CCCCC2)CC1	-18.8% (inactive)
Cc1cccc(NC(=O)c2ccc3nc(C(C)C)oc3c2)c1C	-11.3% (inactive)
CCOC(=O)c1ccc(NC(=O)c2csc3c2CCCCC3)cc1	1.32% (inactive)
O=C(Nc1nnc(C2CC(=O)N(c3ccc(Cl)cc3)C2)s1)c1ccco1 (centres undefined)	-13.1% (inactive)
C=CCn1c(SCn2nnc3ccccc3c2=O)nnc1-c1ccc(Cl)cc1	3.09% (inactive)
CC(C)(C)C(=O)CCN1C(=O)C2(OCCO2)c2ccccc21	31.3% (active)
CCc1ccc(CNC(=O)c2ccc(CS(=O)c3ccc(Br)cc3)o2)cc1 (centres undefined)	3.07% (inactive)
C[N+](C)(C)CCNC(=O)c1c(O)c2c([nH]c1=O)CCCC2	13.8% (inactive)
NC(=O)CSc1nc2c(oc3ccccc32)c(=O)n1Cc1ccccc1	4.88% (inactive)
CCOC(=O)N1CCC(NC(=O)CCc2ccccc2)CC1	-4.2% (inactive)
CCCN(CC(=O)Nc1ccccc1OC)C(=O)CCC(=O)c1ccc(F)cc1	30.4% (active)
CCOC(=O)Cc1csc(NC(=O)CN(C)S(=O)(=O)c2ccc3c(c2)CCC(=O)N3)n1	43% (active)
CCOC(=O)c1oc2ccc(S(=O)(=O)n3nc(-c4ccccc4OC)cc3N)cc2c1C	-0.8% (inactive)

SMILES	potentiation
COc1ccc(-c2cc(C(=O)N3CCN(c4ccc(F)cc4)CC3)no2)cc1	-8.77% (inactive)
Cc1ccc(NC(=O)c2oc3ccccc3c2NC(=O)Cc2cccs2)cc1	-10% (inactive)
CC12CCC(C(=O)N(NC(=O)c3ccccc3O)C1=O)C2(C)C (centres undefined)	13.8% (inactive)
Cc1cc2c(=O)n(C)c(SCC(=O)c3cc4ccccc4o3)nc2s1	30.1% (active)
Cc1ccc(C2C=C(c3ccc(Cl)cc3)Nc3nc(NC(=O)CCC(=O)O)nn32)cc1 (centres undefined)	5.1% (inactive)
COc1cc(Cl)ccc1Nc1ncc(C(=O)N2CCN(c3ccccc3OC)CC2)c2ccccc12	-3.04% (inactive)
CCOc1ccc(C(=O)NCCCN2CCCC2=O)cc1	30.7% (active)
Nc1nc(NCC2CCCO2)nc(Nc2ccccc2F)c1[N+](=O)[O-] (centres undefined)	31.9% (active)
Cc1cc(O)c(C(c2ccccc2)N2CCN(c3ccccc3F)CC2)c(=O)n1Cc1ccco1 (centres undefined)	-21.6% (inactive)
O=C(Nc1cccc(-c2nnc(-c3ccccc3)o2)c1)C1CCCO1 (centres undefined)	34% (active)
O=C(COC(=O)/C=C/c1ccc(S(=O)(=O)N2CCCCCC2)cc1)NCc1ccccc1Cl	-11.9% (inactive)
CCc1nn(CC(=O)N2CCN(c3cccc(C(F)(F)F)c3)CC2)c(=O)c2cc3occc3n12	4.66% (inactive)
CCCCNC(=S)NNC(=O)c1cc(C)on1	37% (active)
Cc1cc(C)nc(SC(C)C(=O)N/N=C/c2cccs2)n1 (centres undefined)	12.3% (inactive)
COc1ccccc1NC(=O)c1oc2ccccc2c1NC(=O)COc1ccccc1OC	-6.56% (inactive)
CN(C(=O)CSc1nnc(Nc2ccccc2)s1)C1CCS(=O)(=O)C1 (centres undefined)	-2.37% (inactive)
Cc1cccc(C(=O)N2c3nc(-c4ccco4)nn3C3(CCCCC3)[C@@H]3CCCC[C@@H]32)c1	11.9% (inactive)
Nc1nc(Nc2ccccc2F)nc(NC2CCCCC2)c1[N+](=O)[O-]	6.13% (inactive)
COc1ccc(NC(C)=O)cc1NC(=O)CN1CCN(C2c3ccccc3-c3ccccc32)CC1	30.8% (active)
CCOc1ccc(S(=O)(=O)Nc2ccc(C(=O)NCCCN3CCCC3=O)cc2)cc1	11.5% (inactive)
Cc1ccc(-n2cnc3cc(C(=O)NCCC4=CCCCC4)ccc32)cc1Cl	9.63% (inactive)
COc1cccc(C(=O)c2sc3nc(-c4ccccc4)cc(C(F)(F)F)c3c2N)c1	-10.4% (inactive)
CCN(CC)S(=O)(=O)c1ccc2[nH]cc(C(=O)NCCc3ccccc3)c(=O)c2c1	-2.89% (inactive) and 46.8% (active)

SMILES	potentiation
CCOC(=O)CN1CCC(c2ccccc2)CC1	-9.51% (inactive)
C=CCn1cc(-c2cccc(C(F)(F)F)c2)cc(C#N)c1=O	-3% (inactive)
CCOc1ccc(NC(=O)CC2C(=O)N(c3cccc(OC)c3)C(=O)N2C2CCCCC2)cc1 (centres undefined)	2.76% (inactive)
COc1cc(OC)c(C(=O)OCC(=O)N2CC(=O)Nc3ccccc32)cc1OC	35.4% (active)
CC(C)c1c(C(=O)N/N=C/c2ccc(-c3ccccc3)cc2)nnn1-c1nonc1N	4.04% (inactive)
COc1ccccc1N1CCN(c2ccc(=O)n(CC(=O)NCc3ccc(OC(C)C)cc3)n2)CC1	-2.29% (inactive)
CCCCS(=O)(=O)c1oc(-c2cccs2)nc1S(=O)(=O)c1ccccc1	3.55% (inactive)
CN1C/C(=C/c2cccs2)C(=O)/C(=C\c2cccs2)C1	41.9% (active)
CCN(C(=O)c1sc2cc(OC)ccc2c1Cl)c1ccccc1	-5.49% (inactive)
COc1cc(Cl)c(NC(=O)C(NS(=O)(=O)c2cccs2)C(C)C)c(OC)c1 (centres undefined)	-0.155% (inactive)
O=C(CCNS(=O)(=O)c1ccccc1)NCCCc1ccccc1	-12.4% (inactive)
CC(=O)NS(=O)(=O)c1ccc(NC(=S)NC(=O)C(C)(C)C)cc1	33.2% (active)
Cc1c(Cl)cccc1NC(=O)NCc1ccc(C)n1C	6.36% (inactive)
CC(C)(C)c1ccc(C(=O)NCC(c2ccco2)S(=O)(=O)c2ccc(F)cc2)cc1 (centres undefined)	2.19% (inactive)
COc1ccc(NC(=O)CSc2nccn2C2CCCC2)cc1OC	7.4% (inactive)
Nc1ncc(S(=O)(=O)Nc2ccc(OC(F)(F)F)cc2)cn1	-3.21% (inactive)
O=C(Nc1c(-c2ccc(F)cc2)nc2ccccn12)c1cccc(F)c1	12.9% (inactive)
CCOC(=O)c1ccc(NC(=S)N2CCCC2)cc1	8.15% (inactive)
CN1CCN(C(=O)/C(=C\c2cccs2)NC(=O)c2cccs2)CC1	15.2% (inactive)
CCc1ccc(C2C(C(=O)Nc3ccccc3)=C(C)Nc3c(C(=O)Nc4ccc(C)cc4)cnn32)cc1 (centres undefined)	4.34% (inactive)
O=C(Nc1ccc(S(=O)(=O)N2CCCCCC2)cc1)c1c(F)cccc1F	2.54% (inactive)
Cc1sc2nc(CC(N)=O)[nH]c(=O)c2c1-c1ccccc1	9.95% (inactive)
COc1cn(CC(=O)Nc2cccc(C)c2C)c(CN2CCCCC2)cc1=O	-2.25% (inactive)

SMILES	potentiation
Cc1cccc(N2CCN(S(=O)(=O)c3ccc4[nH]c5c(c4c3)CCCCC5)CC2)c1C	2.56% (inactive)
CCOC(=O)C1CCN(c2ncnc3c2oc2ccc(Br)cc23)CC1	34.7% (active)
CCCN(CCC)CCNC(=O)c1ccc2c(c1)NC(=O)C(CS(=O)(=O)Cc1cccc(Br)c1)N2 (centres undefined)	0.677% (inactive)
Cc1ccc(NC(=O)CSc2nnc3[nH]c(=O)cc(C)n23)cc1Cl	-5% (inactive)
COC(=O)c1ccc(OC)c(Cn2c(=O)n(Cc3ccccc3)c(=O)c3c2c2cc(OC)ccc2n3C)c1	-2.94% (inactive)
CC(C)c1ccc(NC(=O)NC2CCCCC2)cc1	4% (inactive)
Cc1ccc2nc(COc3cccc(NC(=O)Nc4ccc(C)c(Cl)c4)c3)cc(=O)n2c1	-1.63% (inactive)
CCc1nnc(NC(=O)c2c(O)c3c([nH]c2=O)CCCC3)s1	55.5% (active)
COc1cccc(-c2nc(CS(=O)(=O)CC(=O)N3CCN(c4cc(C)ccc4C)CC3)c(C)o2)c1	20.2% (inactive)
COc1ccc(C)cc1NC(=O)COCc1cc(-c2cccs2)on1	3.43% (inactive)
O=C(NCc1cccc(Cl)c1)C1CCC(=O)N(C2CC2)C1 (centres undefined)	-9.09% (inactive)
Cc1c(C)c2ccc(OCC(=O)N3CCN(c4cccc(Cl)c4)CC3)cc2oc1=O	-6.58% (inactive)
Cc1c(NC(=O)CSc2cccc3cccnc23)c(=O)n(-c2ccccc2)n1C	13.1% (inactive)
COc1ccccc1CNC(=O)C(=O)NCC(c1ccco1)S(=O)(=O)c1ccc(F)cc1 (centres undefined)	11.5% (inactive)
Cc1cccc(OCCC(=O)Nc2cc(S(=O)(=O)N3CCCCC3)ccc2N2CCOCC2)c1	38.1% (active)
Clc1ccc(C2CC(c3cccs3)n3ncnc3N2)cc1Cl (centres undefined)	-0.578% (inactive)
O=C(CC12CC3CC(CC(C3)C1)C2)Nc1ccc2c(c1)COC2=O	-3.01% (inactive)
CCS(=O)(=O)N1CCc2cc(C(=O)N3CCN(c4ccccc4OC)CC3)ccc21	3.69% (inactive)
COc1ccc(C(C)=O)cc1CSc1nc2nc(C)cc(C)n2n1	34.5% (active)
COC(=O)c1cnc(N2CCN(c3ccccc3OC)CC2)c2ccccc12	3.09% (inactive)
